Measured values published in PubChem BioAssay (Tox21).
Values joined by “and” are separate entries in the source; they are usually repeats but may differ in a detail not shown here. Identical values can stand only once. Results filed as inconclusive are left out. Some compounds were tested as several samples or in several runs, with calls that do not always agree. Active and inactive are the calls of the source. The call rests on the fitted dose curve; in most records, active means well fitted curve in the direction sought with a large enough effect in the repeat runs; inconclusive means weak or mixed curves; inactive means no such curve, though single readings can be large; an effect the other way counts as inactive or inconclusive.

Tests used:
[1] = qHTS RealTime-Glo MT Cell Viability Assay in HEK293 cells - 0 hour (AID 1224880); further: nearly all actives have a fitted effect of over 45% in size; further: potency means the concentration at half of the fitted maximal effect
In short: (§1)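 Kinetic, non-lysing viability readout. Seed HEK293 (600/well) with reagent, incubate 5 h at 37 C/5% CO2, pin 23 nL compound in DMSO, incubate at 37 C, read luminescence at 0, 8, 16, 24, 32, 40 h.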

[2] = A CellTox Green Cytotoxicity Assay to monitor cytotoxicity in HEK293 cells - 32 hour (AID 1224881); further: nearly all actives have a fitted effect of over 40% in size; further: potency means the concentration at half of the fitted maximal effect
In short: (§2)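 Real-time, in one plate: 600 HEK293 cells/well with dead-cell DNA dye, pinned compound after 5 h, 37 C incubation over 40 h; viable cells give no appreciable fluorescence.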

[3] = A CellTox Green Cytotoxicity Assay to monitor cytotoxicity in HepG2 cells - 0 hour (AID 1224882); further: nearly all actives have a fitted effect of over 35% in size; further: potency means the concentration at half of the fitted maximal effect
In short: (§3)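 Cytotoxicity was tracked as dead-cell DNA fluorescence in HepG2 cells treated with test compounds at 37 C; each time-point value comes from one kinetic series spanning 0, 8, 16, 24, 32 and 40 h.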

[4] = A CellTox Green Cytotoxicity Assay to monitor cytotoxicity in HepG2 cells - 32 hour (AID 1224883); further: nearly all actives have a fitted effect of over 50% in size; further: potency means the concentration at half of the fitted maximal effect
In short: as §3

[5] = A CellTox Green Cytotoxicity Assay to monitor cytotoxicity in HEK293 cells - 8 hour (AID 1224884); further: nearly all actives have a fitted effect of over 35% in size; further: potency means the concentration at half of the fitted maximal effect
In short: as §2

[6] = qHTS RealTime-Glo MT Cell Viability Assay in HepG2 cells - 16 hour (AID 1224885); further: nearly all actives have a fitted effect of over 50% in size; further: potency means the concentration at half of the fitted maximal effect
In short: (§4)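 HepG2 suspension premixed with RealTime-Glo reagents is plated at 600 cells per well and left 5 h at 37 C/5% CO2. Compounds in DMSO then go in, and bioluminescence reflecting viable cell number is recorded over 40 h.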

[7] = qHTS RealTime-Glo MT Cell Viability Assay in HEK293 cells - 24 hour (AID 1224886); further: nearly all actives have a fitted effect of over 50% in size; further: potency means the concentration at half of the fitted maximal effect
In short: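 Reads taken at 0, 8, 16, 24, 32 and 40 h from the same wells. HEK293 cells (600/well) carried RealTime-Glo reagents from seeding, with compound added after a 5 h settle at 37 C.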

[8] = qHTS RealTime-Glo MT Cell Viability Assay in HEK293 cells - 8 hour (AID 1224887); further: nearly all actives have a fitted effect of over 50% in size; further: potency means the concentration at half of the fitted maximal effect
In short: as §1

[9] = qHTS RealTime-Glo MT Cell Viability Assay in HepG2 cells - 0 hour (AID 1224889); further: nearly all actives have a fitted effect of over 50% in size; further: potency means the concentration at half of the fitted maximal effect
In short: as §4

[10] = A CellTox Green Cytotoxicity Assay to monitor cytotoxicity in HEK293 cells - 16 hour (AID 1224888); further: nearly all actives have a fitted effect of over 35% in size
In short: as §2

Measured: Potency

Nc1ccc(-c2ccccc2)cc1
7.11 µM (active) and inactive: [7]
not listed: [9] | [10]
inactive: all other assays above

CCN(CC)C(=O)/C(Cl)=C(\C)OP(=O)(OC)OC
not listed: [10]
inactive: all other assays above

Nc1c(Cl)cc([N+](=O)[O-])cc1Cl
not listed: [7] | [9]
inactive: all other assays above

O=C(Nc1ccc(Br)cc1)c1cc(Br)cc(Br)c1O
38.9 µM (active) and inactive: [2]
inactive and 43.6 µM (active): [3]
inactive: [6] | [7] | [8]
inactive and 38.9 µM (active): [5]
active: [1] 24.5 µM | [4] 19.4 µM and 27.5 µM and 21.3 µM | [9] 21.8 µM

COc1ccc(C=O)cc1
not listed: [6] | [9]
inactive: all other assays above

C#C[C@]1(O)CC[C@H]2[C@@H]3CCC4=CC(=O)CC[C@]4(C)[C@H]3CC[C@@]21C
active: [2] 49 µM
not listed: [7] | [9]
inactive: all other assays above

CN(C)C(=O)Nc1ccc(Cl)cc1
not listed: [6] | [7]
inactive: all other assays above

Nc1cccnc1
inactive: [1] | [2] | [3] | [4] | [5] | [8]

CCCCCCCCOC(=O)c1ccccc1C(=O)OCCCCCCCC
inactive: all assays above

Oc1cc(Cl)c(Cl)cc1Cl
not listed: [8] | [9]
inactive: all other assays above

c1ccc(NNc2ccccc2)cc1
inactive and 43.6 µM (active): [9]
active: [2] 24.5 µM
inactive: all other assays above

O=[N+]([O-])c1c(Cl)c(Cl)c(Cl)c(Cl)c1Cl
21.8 µM (active) and inactive: [2]
inactive: all other assays above

CC(C)N(C(=O)SCC(Cl)=C(Cl)Cl)C(C)C
not listed: [9]
inactive: all other assays above

CCCCCCCCCCCOC(=O)c1ccccc1C(=O)OCCCCCCCCCCC
not listed: [6] | [9]
inactive: all other assays above

CCC(C)(C)c1ccc(O)cc1
active: [2] 49.5 µM and 43.6 µM | [4] 44.1 µM and 38.9 µM and 21.3 µM
not listed: [10]
inactive: all other assays above

NNC(N)=S
not listed: [9]
inactive: all other assays above

CCCCOCCOP(=O)(OCCOCCCC)OCCOCCCC
not listed: [7] | [9] | [10]
inactive: all other assays above

Cc1cc(C)cc(C)c1
not listed: [9] | [10]
inactive: all other assays above

CCCCN(CCCC)N=O
not listed: [6] | [9] | [10]
inactive: all other assays above

CCCCC(CC)COC(=O)Cl (configuration not stated)
inactive: all assays above

O=C(O)CC[N+](=O)[O-]
not listed: [6] | [10]
inactive: all other assays above

O=C(NC(=O)c1c(F)cccc1F)Nc1ccc(Cl)cc1
not listed: [7]
inactive: all other assays above

Cc1cccc(N)c1N
not listed: [9] | [10]
inactive: all other assays above

NCc1cccnc1
not listed: [6] | [9]
inactive: all other assays above

CC(O)CCO (configuration not stated)
not listed: [7]
inactive: all other assays above

COP(=S)(OC)Oc1cc(Cl)c(Cl)cc1Cl
not listed: [7] | [9]
inactive: all other assays above

CCCCCCCCC(=O)NCc1ccc(O)c(OC)c1
not listed: [7] | [8]
inactive: all other assays above

CCOC(=O)C(C)OC(=O)c1cc(Oc2ccc(C(F)(F)F)cc2Cl)ccc1[N+](=O)[O-] (configuration not stated)
30.7 µM (active) and inactive: [7]
active: [8] 30.7 µM
inactive: all other assays above

NC(=S)Nc1ccccc1
8.86 µM (active) and inactive: [7]
49.8 µM (active) and inactive: [2] | [3] | [4] | [5]
not listed: [10]
inactive: all other assays above

CCCCCCOC(=O)c1ccccc1C(=O)OCCCCCC
not listed: [6]
inactive: all other assays above

Nc1ccc(-c2ccc(N)c(N)c2)cc1N
not listed: [6] | [10]
inactive: all other assays above

O=C(CCl)c1ccccc1
inactive and 54.9 µM (active): [2]
inactive and 49 µM (active): [7]
not listed: [10]
inactive: all other assays above

c1nc[nH]n1
not listed: [9]
inactive: all other assays above

O=C1C=CC(=O)C=C1
not listed: [6]
inactive: all other assays above

S=C1NCCN1
inactive: all assays above

CCCCN(CC)c1c([N+](=O)[O-])cc(C(F)(F)F)cc1[N+](=O)[O-]
active: [8] 17.7 µM
inactive: all other assays above

C#CCOS(=O)OC1CCCCC1Oc1ccc(C(C)(C)C)cc1 (configuration not stated)
active: [7] 15.5 µM and 19.5 µM | [8] 17.4 µM
not listed: [6] | [9]
inactive: all other assays above

CCOP(=S)(OCC)O/N=C(\C#N)c1ccccc1
not listed: [10]
inactive: all other assays above

Nc1ccncc1
not listed: [3] | [6] | [7]
inactive: all other assays above

Cc1ccc(OP(=O)(Oc2ccc(C)cc2)Oc2ccc(C)cc2)cc1
4.89 µM (active) and inactive: [4]
not listed: [3]
inactive: all other assays above

COC(=O)c1sccc1S(=O)(=O)NC(=O)Nc1nc(C)nc(OC)n1
not listed: [3] | [9]
inactive: all other assays above

CC(C)(C)c1ccccc1O
active: [4] 49.5 µM
inactive: [1] | [5] | [8] | [10] | [9]
44.2 µM (active) and inactive: [2]

CN(C)c1ccc(C(=O)c2ccc(N(C)C)cc2)cc1
active: [4] 12.2 µM
not listed: [3] | [7] | [9]
inactive: all other assays above

N[C@@H](Cc1ccc(N(CCCl)CCCl)cc1)C(=O)O
inactive: [1] | [2] | [5] | [7] | [8]

CCOc1cc(Oc2ccc(C(F)(F)F)cc2Cl)ccc1[N+](=O)[O-]
inactive: [1] | [2] | [4] | [5]

CCN(CC)N=O
not listed: [3]
inactive: all other assays above

CC1(C)C(C=C(Cl)Cl)C1C(=O)OC(C#N)c1cccc(Oc2ccccc2)c1 (configuration not stated)
not listed: [3]
inactive: all other assays above

CCOCN(C(=O)CCl)c1c(C)cccc1CC
not listed: [6] | [7] | [10]
inactive: all other assays above

CCCCCc1cc(O)cc(O)c1
inactive and 43.6 µM (active): [6]
active: [7] 38.9 µM | [8] 24.5 µM
not listed: [4]
inactive: all other assays above

C=CC(=O)OCCO
not listed: [3]
inactive: all other assays above
